Assay results published in PubChem BioAssay (NCI).
Compounds without any hit were thinned out: in the full panel of roughly 79,000, 15% have a hit. Activity calls are given as the source filed them. No stated cut-off is given here; in the data, active means growth inhibition above about 70%; inactive means the rest.

How the values were obtained:
[1] = NCI Yeast Anticancer Drug Screen. Data for the rad50 strain (AID 155);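 further: 0% = growth of vehicle-only cultures of the same strain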; details: S. cerevisiae rad50 strain growth inhibition, hits give high values
Procedure, shortened: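 Cells are treated with compound, grown, and their growth is then scored against vehicle-only cultures of the same repair-deficient yeast strain.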

[2] = NCI Yeast Anticancer Drug Screen. Data for the mec2-1 strain (AID 157); details: S. cerevisiae mec2-1 strain, hits give high values
Procedure, shortened: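 Yeast mec2-1 mutant treated with compound. Readout: growth inhibition vs vehicle controls.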

[3] = NCI Yeast Anticancer Drug Screen. Data for the sgs1 mgt1 strain (AID 161);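 further: 0% = growth of cultures given vehicle only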; details: S. cerevisiae sgs1 mgt1 strain, hits give high values
Procedure, shortened: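 Genetically altered yeast, compound exposure, growth inhibition relative to vehicle.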

[4] = NCI Yeast Anticancer Drug Screen. Data for the cln2 rad14 strain (AID 165);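 further: 0% = growth equal to vehicle treated cultures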; details: S. cerevisiae cln2 rad14 strain, hits give high values
Procedure, shortened: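 cln2 rad14 yeast strain; compound exposure; growth inhibition read vs vehicle controls.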

[5] = NCI Yeast Anticancer Drug Screen. Data for the bub3 strain (AID 167); details: S. cerevisiae bub3 mutant strain, hits give high values
Procedure, shortened: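 Part of a panel of yeast mutants defective in DNA damage repair or cell cycle regulation. Each strain is grown with compound, and inhibition is calculated relative to solvent-treated cultures.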

[6] = NCI Yeast Anticancer Drug Screen. Data for the mlh1 rad18 strain (AID 175); details: S. cerevisiae mlh1 rad18 strain growth inhibition, hits give high values
Procedure, shortened: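 Yeast w/ defined DNA-repair lesions; compound exposure; growth vs vehicle controls → % inhibition.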

[7] = at 5.0 µM (retest, dose inferred, filed as 0.5)
[8] = at 50.0 µM (retest, dose inferred, filed as 5.0)

Measured: growth inhibition

CCc1oc2ccccc2c1C(=O)c1cc(Br)c(O)c(Br)c1
active: [1]; [8] 99% | [1]; at 50.0 µM 99.2% | [2]; [8] 100% | [2]; at 50.0 µM 99.3% | [3]; [8] 99% | [3]; at 50.0 µM 99.2% | [4]; [8] 100% | [4]; at 50.0 µM 99% | [5]; [8] 99% | [5]; at 50.0 µM 99.3% | [6]; [8] 99% | [6]; at 50.0 µM 99.2%
inactive: [1]; [7] 29% | [2]; [7] 11% | [3]; [7] 8% | [4]; [7] 8% | [5]; [7] 1% | [6]; [7] 18%

CCCOC(=O)c1nc(N(CC2CCCCC2)C(=O)NC)sc1/N=C/c1ccccc1
inactive: [1]; [7] 67% | [1]; at 50.0 µM 5.15% | [2]; [7] 62% | [2]; at 50.0 µM -18.9% | [3]; [7] 45% | [3]; at 50.0 µM 4.25% | [4]; [7] 68% | [4]; at 50.0 µM 37.9% | [5]; at 50.0 µM 10.8% | [6]; at 50.0 µM -10.2%
active: [1]; [8] 86% | [2]; [8] 90% | [3]; [8] 91% | [4]; [8] 88% | [5]; [7] 77% | [5]; [8] 92% | [6]; [7] 73% | [6]; [8] 92%

S=C1NC2=C(COc3ccccc32)C(c2ccc(Cl)cc2)N1 (stereo not given)
inactive: [1]; [7] 59% | [4]; [7] 69%
active: [1]; [8] 97% | [1]; at 50.0 µM 89.6% | [2]; [7] 70% | [2]; [8] 98% | [2]; at 50.0 µM 92.5% | [3]; [7] 85% | [3]; [8] 98% | [3]; at 50.0 µM 92.5% | [4]; [8] 97% | [4]; at 50.0 µM 90.5% | [5]; [7] 92% | [5]; [8] 98% | [5]; at 50.0 µM 90.8% | [6]; [7] 86% | [6]; [8] 97% | [6]; at 50.0 µM 83.1%

CC[n+]1ccc(Nc2ccc(NC(=O)c3ccc(Nc4cc[n+](CC)c5ccc([N+](=O)[O-])cc45)cc3)cc2)cc1
inactive: [2]; [7] 14%
active: [1]; [7] 84% | [1]; [8] 97% | [1]; at 50.0 µM 99% | [2]; [8] 97% | [2]; at 50.0 µM 99% | [3]; [7] 84% | [3]; [8] 98% | [3]; at 50.0 µM 99.5% | [4]; [7] 72% | [4]; [8] 96% | [4]; at 50.0 µM 97% | [5]; [7] 72% | [5]; [8] 97% | [5]; at 50.0 µM 99.1% | [6]; [7] 82% | [6]; [8] 97% | [6]; at 50.0 µM 97.8%

CCC(C)(O)Cc1ccc(Cl)cc1 (stereo not given)
inactive: [1]; [7] 4% | [1]; [8] -3% | [1]; at 50.0 µM -14.7% | [2]; [7] 1% | [2]; [8] -2% | [2]; at 50.0 µM 41.9% | [3]; [7] 0% | [3]; [8] -1% | [3]; at 50.0 µM 1.65% | [4]; [7] 3% | [4]; [8] -5% | [4]; at 50.0 µM -39.8% | [5]; [7] -6% | [5]; [8] -7% | [5]; at 50.0 µM -23.3% | [6]; [7] 3% | [6]; [8] -5% | [6]; at 50.0 µM -6.8%

O=C(CCc1ccccc1)ON1C(=S)NC(c2ccccc2)(c2ccccc2)C1=S
inactive: [1]; [7] 14% | [1]; [8] 42% | [1]; at 50.0 µM 29.7% | [2]; [7] 0% | [2]; [8] 22% | [2]; at 50.0 µM 55.7% | [3]; [7] -11% | [3]; [8] 64% | [3]; at 50.0 µM 63.3% | [4]; [7] 16% | [4]; [8] 59% | [5]; [7] 0% | [5]; [8] 47% | [6]; [7] 13% | [6]; [8] 61%
active: [4]; at 50.0 µM 70.2% | [5]; at 50.0 µM 79.2% | [6]; at 50.0 µM 72.4%

N#CC(I)CS(=O)(=O)c1ccccc1 (stereo not given)
inactive: [1]; at 50.0 µM 54.7% | [4]; at 50.0 µM 55% | [5]; at 50.0 µM 45.4% | [6]; at 50.0 µM 42.7%
active: [1]; [7] 99% | [1]; [8] 99% | [2]; [7] 100% | [2]; [8] 99% | [2]; at 50.0 µM 98.7% | [3]; [7] 99% | [3]; [8] 99% | [3]; at 50.0 µM 99.3% | [4]; [7] 99% | [4]; [8] 99% | [5]; [7] 99% | [5]; [8] 99% | [6]; [7] 99% | [6]; [8] 98%

CC(C)Nc1ccc(Nc2ccc(NC(C)C)cc2)cc1
inactive: [1]; [7] 0% | [1]; at 50.0 µM 65.7% | [2]; [7] -21% | [3]; [7] -1% | [3]; [8] 59% | [3]; at 50.0 µM 48% | [4]; [7] -10% | [5]; [7] -7% | [6]; [7] -15% | [6]; [8] 51%
active: [1]; [8] 81% | [2]; [8] 74% | [2]; at 50.0 µM 97% | [4]; [8] 73% | [4]; at 50.0 µM 92.9% | [5]; [8] 80% | [5]; at 50.0 µM 92.5% | [6]; at 50.0 µM 92.3%

CC1OC(OC2C(OC3CCC4(C)C(CCC5(C)C4CC=C4C6CC(C)(C)CCC6(C(=O)O)CCC45C)C3(C)CO)OCC(O)C2O)C(O)C(O)C1O (stereo not given)
active: [1]; [7] 94% | [1]; [8] 99% | [1]; at 50.0 µM 89.5% | [2]; [7] 87% | [2]; [8] 100% | [2]; at 50.0 µM 89.8% | [3]; [7] 95% | [3]; [8] 99% | [3]; at 50.0 µM 90.3% | [4]; [7] 89% | [4]; [8] 98% | [4]; at 50.0 µM 88.5% | [5]; [7] 97% | [5]; [8] 99% | [5]; at 50.0 µM 87.7% | [6]; [7] 93% | [6]; [8] 98% | [6]; at 50.0 µM 88.2%

CC1(O)CCCCCC1
active: [1]; [8] 74% | [1]; at 50.0 µM 85% | [3]; at 50.0 µM 88.2% | [4]; at 50.0 µM 77.7% | [5]; [8] 74% | [5]; at 50.0 µM 84.2% | [6]; [8] 91% | [6]; at 50.0 µM 71.1%
inactive: [1]; [7] -13% | [2]; [7] -29% | [2]; [8] 58% | [2]; at 50.0 µM 69.7% | [3]; [7] -7% | [3]; [8] 54% | [4]; [7] 28% | [4]; [8] 68% | [5]; [7] 3% | [6]; [7] 16%
